# Inconclusive results are not listed. A number with no mark means an inactive call. Activity calls are given as the source filed them. The call rests on the fitted dose curve; in most records, active means well fitted inhibition curve with a large enough effect; inconclusive means small, poorly fitted or top-dose-only effect, or effect the other way; inactive means flat fitted curve, though single readings scatter.
# Target: Ubiquitin carboxyl-terminal hydrolase 2 (Homo sapiens) (UniProt O75604)
# Experiment: Confirmation Assay for Inhibitors of Ubiquitin-specific Protease USP2a Using CHOP2 as the Reporter; further: nearly all actives have a fitted effect of over 55% in size
# Conditions: USP2 core, Ub-CHOP2 coupled reporter fluorescence; series mostly up to 38.3 µM; activity change, negative = inhibition: at the top concentration
# Text: NIH Molecular Libraries Probe Centers Network [MLPCN] NIH Chemical Genomics Center [NCGC] MLSCN Grant: XO1-MH079852-01 PI Name: Nicholson, Ben. Progenra Inc, Malvern, PA NCGC Assay Overview: Homeostasis of cellular proteins is maintained through a combination of synthesis and degradation. The pathway that accounts for the majority of protein degradation is the ubiquitin-proteasomal pathway. Ubiquitin (Ub) is highly conserved in all cells and the generation of a multi-Ub chain typically targets proteins for degradation by the proteasome. However, ubiquitination is highly reversible and dynamic. Deubiquitination, the reverse process, is catalyzed through the action of enzymes referred to as isopeptidases or deubiquitinating enzymes (DUBs). This group of enzymes is collectively responsible for maintaining adequate pools of free ubiquitin and regulating the ubiquitination status of cellular proteins. The class of DUBs referred to as the ubiquitin-specific proteases (USP) family functions endoproteolytically to cleave Ub chains from a wide range of protein substrates. USP2a deubiquitinates fatty acid synthase (FASN) which has recently been identified as an emerging oncology target. To identify inhibitors of USP2a a cell-free assay was employed. […] The reporter enzyme chosen is an […] called CHOP2, which is activated when the Ub is cleaved by USP2. The free and now activated reporter can subsequently act on its reporter substrate. Thus, this coupled assay gives a fluorescent read-out at excitation/emission wavelengths of 485/531. The assay was developed by Progenra, Inc. and has been licensed for sale by LifeSensors, Inc. as Ub-CHOP2-Reporter-Kit (#PR1101).
# NCGC Assay Protocol Summary: The assay buffer, prepared fresh at the day of the assay, contains 20mM Tris-HCl pH 8.0, 2mM CaCl2, 2mM beta-Mercaptoethanol, 0.05% CHAPS. 3ul of 20nM (10nM final) USP2 core, which is stored on ice, is dispensed into a medium-binding black solid Kalypsys 1,536 well plate using the Kalypsys dispenser. The assay plate is then pinned with 23nL compound with the Kalypsys pintool in columns 5-48. The controls are pinned as follows: column 1 two-fold dilutions of 2M NEM in duplicate; column 2 2M NEM (final concentration 38.2mM); column 3&4 DMSO. The assay plate is incubated at RT for 30min. Subsequently, 1.5uL of 100nM (25nM final) Ub-CHOP2 and 1.5uL of 100nM (25nM final) Reporter Substrate (both stored on ice and protected from light) were dispensed into the plate using the Kalypsys dispenser. Plates were read after 60min RT incubation on a ViewLux (Perkin Elmer) plate reader using the following wavelengths Ex 485nm /Em 531nm. Data were normalized to the to AC100 inhibition (NEM). Concentration-response curves were fitted to the normalized data and the concentration-response curves were then classified based on curve quality (r2), response magnitude and degree of measured activity. The time zero reading was used to flag fluorescence artifacts. Keywords: ubiquitination, deubiquitination, proteases, profluorescent, MLSMR, MLPCN, NIH Roadmap, qHTS, NCGC
# Potency means the concentration at half of the fitted maximal effect.
# Ubiquitin carboxyl-terminal hydrolase 2 (Homo sapiens), sequence (O75604 whole entry, looked up): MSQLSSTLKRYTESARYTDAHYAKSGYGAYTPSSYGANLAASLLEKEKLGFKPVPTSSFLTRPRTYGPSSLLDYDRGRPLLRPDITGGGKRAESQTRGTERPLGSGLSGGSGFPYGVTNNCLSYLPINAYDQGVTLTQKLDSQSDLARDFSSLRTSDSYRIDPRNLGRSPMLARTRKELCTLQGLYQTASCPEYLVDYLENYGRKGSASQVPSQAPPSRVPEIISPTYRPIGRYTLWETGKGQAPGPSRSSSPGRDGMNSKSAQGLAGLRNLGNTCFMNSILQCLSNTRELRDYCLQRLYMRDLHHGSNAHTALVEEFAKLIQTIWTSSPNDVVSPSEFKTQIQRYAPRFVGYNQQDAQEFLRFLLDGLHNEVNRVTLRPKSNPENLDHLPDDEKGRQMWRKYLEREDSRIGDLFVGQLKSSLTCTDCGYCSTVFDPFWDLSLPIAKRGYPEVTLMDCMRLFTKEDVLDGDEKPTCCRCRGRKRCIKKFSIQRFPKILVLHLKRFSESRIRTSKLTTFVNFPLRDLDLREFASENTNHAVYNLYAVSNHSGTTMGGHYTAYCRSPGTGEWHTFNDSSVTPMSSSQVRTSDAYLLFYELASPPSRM
Structure (SMILES),"activity change, negative = inhibition",Potency
CCCNC(=O)NCc1ccc(N2CCCC2=O)cc1,-1.66%,–
CCOc1ccc(NC(=O)CSc2nnc(Cn3c(=O)sc4ccccc43)n2C)cc1,-0.518%,–
CC(C)Oc1ccc(C(=O)Nc2ccc(N3CCCC3)cc2)cc1,-1.01%,–
COCCn1c(CN(Cc2ccccc2)Cc2ccccc2)nc2c1c(=O)n(C)c(=O)n2C,3.16%,–
Cc1ccc(/C=C2/SC(=S)N(c3ccc(S(=O)(=O)Nc4nccs4)cc3)C2=O)cc1,–,6.56 µM (active)
CC(C)c1ccc(CCNC(=O)c2ccc([N+](=O)[O-])cc2)cc1,-1.71%,–
Cc1cccc(NC(=O)NCc2ccc3c(c2)cc(C)n3C)c1,-6.76%,–
O=C(O)C1CCN1C1CCCCC1 (stereo not given),-1.8%,–
C#CCOCCOCCOCCNc1nc(N2CCN(C(=O)CCCCCCCCCCNC(=O)[C@H]([C@@H](C)CC)n3cc(CCCCCN)nn3)CC2)nc(N2CCN(C(=O)CCCCCCCCCCNC(=O)[C@H]([C@@H](C)CC)n3cc(CCCCN=C(N)N)nn3)CC2)n1,–,6.56 µM (active)
CC(C)(C)NC(=O)C(c1ccco1)N(C(=O)c1ccc(CN2CCOCC2)o1)c1ccccc1 (stereo not given),0.713%,–
C=CCNCCOCCOc1ccccc1-c1ccccc1,-4.65%,–
CC(C)c1ccc(C2=C(O)c3ccccc3C(=O)C2=O)cc1,-0.0729%,–
CCCCNc1nc2ccccc2nc1NS(=O)(=O)c1cccs1,3.77%,–
Cc1cc(-c2csc(NCc3ccccc3)n2)c(C)n1C,–,18.5 µM (active)
O=C(C[n+]1cccc(C(=O)N/N=C/c2ccc(Br)cc2)c1)c1ccccc1,-1.53%,–
COc1ccc(S(=O)(=O)N2CCCC2C(=O)NCc2cccs2)cc1 (stereo not given),2.04%,–
O=C(Nc1nc(-c2ccco2)c(-c2ccco2)s1)C1CC(=O)N(c2ccc3c(c2)OCCO3)C1 (stereo not given),–,10.4 µM (active)
CNS(=O)(=O)c1cccc(C(=O)OCC(=O)c2cc(C)n(-c3ccc4c(c3)OCO4)c2C)c1,-4.53%,–
CN(C)S(=O)(=O)c1ccc(C(=O)NCCN=C2NS(=O)(=O)c3ccccc32)cc1,0.266%,–
Cc1ccc(C(=O)COC(=O)CNC(=O)CN2C(=O)c3ccccc3C2=O)cc1,5.5%,–

Structure (SMILES),"activity change, negative = inhibition",Potency
COc1ccc(-n2c(=S)[nH]c3cc(C(=O)NCc4ccc(F)cc4)ccc3c2=O)c(OC)c1,-2.17%,–
O=C(Nc1ncccc1Cl)c1cccc(F)c1,1.04%,–
c1ccc(CN2CCN(CCOCCOc3cccc4ccccc34)CC2)cc1,-13.4%,–
CN(C)CCCN1C(=O)C(=O)/C(=C(/O)c2ccncc2)C1c1cccnc1 (stereo not given),-0.824%,–
CCc1nnc(NC(=O)CSc2nccn2-c2cccc(C)c2)s1,-0.395%,–
CC(OC(=O)CN(C)S(=O)(=O)c1ccc(Cl)cc1)C(=O)Nc1ccc(N2CCOCC2)cc1 (stereo not given),0.112%,–
CCOc1ccc2[nH]c(=O)c(CN(Cc3cccs3)Cc3nnnn3C(C)(C)CC)cc2c1,-1.09%,–
Cc1cc(C)c(NC(=O)C[N+](C)(C)CC(O)COc2cccc3ccccc23)c(C)c1 (stereo not given),0.237%,–
O=C(C1CCCN(S(=O)(=O)c2cccc3cccnc23)C1)N1CCN(c2ccccc2F)CC1 (stereo not given),-4.76%,–
Nc1c(C(=O)NCC2CCCO2)sc2nc3c(c(-c4ccco4)c12)CC/C3=C\c1ccco1 (stereo not given),–,4.14 µM (active)
CCCn1c(N2CCN(Cc3cccc(C)c3)CC2)nc2c1c(=O)[nH]c(=O)n2C,-0.381%,–
CCOC(=O)Cn1c(=O)oc2cc(S(=O)(=O)Nc3cc(Cl)ccc3OC)ccc21,3.99%,–
Cc1ccc(NC(=O)CSc2nc(O)cc(=O)n2-c2ccc(C)cc2)cc1,-0.886%,–
COc1ccc(OC)c(Nc2ccc(Nc3cc(OC)ccc3OC)nn2)c1,-0.288%,–
COc1ccc(/C=N/NC(=O)c2nn(-c3ccccc3)c(=O)c3c(N)scc23)cc1,-4.38%,–
CC(CN1CCCCC1)OC(=O)c1ccc(Cl)cc1 (stereo not given),3.85%,–
COc1cc(C(c2c(C)[nH][nH]c2=O)c2c(C)[nH][nH]c2=O)ccc1OCc1ccc([N+](=O)[O-])cc1,-7.1%,–
Cc1ccc(C)n1NC(=O)c1ccccc1O,-3.08%,–
COc1cccc(NC(=O)Cc2ccccc2)c1,0.289%,–
CCOC(=O)c1sc(NC(=O)Nc2ccccc2)cc1C,2.01%,–

# — PubChem BioAssay AID493168 (National Center for Advancing Translational Sciences (NCATS), 2011)
